# High-throughput results: PubChem, Broad Institute
# ID4 SMM = binders of human ID4 protein, primary screen, biochemical, small molecule microarray, single point; calls only; actives 1.2% (n = 31,000); Flag-ID4 binding, fluorescence F/B; DNA-binding protein inhibitor ID-4 (Homo sapiens), P47928; call rule not given here;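 also: a binder raises fluorescence above local background on the spot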
# p53 PUMA act = mutant p53 pathway re-activators, primary screen, cell-based, SW480, luciferase, single point, HTS. SW480 PUMA-promoter luciferase, p53 mutant reactivation. activation, % at 9.98 µM. actives 1.5% (n = 28,000). AID 624151, 2012; in the data active = activation above about 52%
# STK33 kin inh = STK33 kinase inhibitors, primary screen, biochemical, luminescence, ADP-Glo, MBP substrate; Serine/threonine-protein kinase 33 (Homo sapiens), Q9BYT3; inhibition, % at 12.5 µM; actives 0.44% (n = 27,000); AID 2322, 2010; in the data active = inhibition above about 20%
# Target sequence (Q9BYT3 whole entry, looked up): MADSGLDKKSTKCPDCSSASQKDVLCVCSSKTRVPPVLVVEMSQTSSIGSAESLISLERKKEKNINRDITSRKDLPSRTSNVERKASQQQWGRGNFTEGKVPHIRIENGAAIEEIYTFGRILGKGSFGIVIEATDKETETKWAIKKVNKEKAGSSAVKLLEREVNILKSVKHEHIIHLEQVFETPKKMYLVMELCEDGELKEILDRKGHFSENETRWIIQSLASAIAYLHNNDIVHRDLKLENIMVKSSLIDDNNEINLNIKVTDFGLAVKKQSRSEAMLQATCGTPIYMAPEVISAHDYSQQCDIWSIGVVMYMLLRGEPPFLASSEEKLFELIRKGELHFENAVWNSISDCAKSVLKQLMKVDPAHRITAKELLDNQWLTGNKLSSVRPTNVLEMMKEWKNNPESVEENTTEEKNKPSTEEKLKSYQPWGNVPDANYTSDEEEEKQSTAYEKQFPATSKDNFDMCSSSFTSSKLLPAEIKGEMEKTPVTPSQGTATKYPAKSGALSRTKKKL
# An asterisk follows results filed as active; i = inactive; x = no result given; + = active, no number. An excerpt weighted towards active compounds, which were near 2% of everything screened.
SMILES,ID4 SMM,p53 PUMA act,STK33 kin inh
CO[C@H]1[C@@H](O)[C@@H](C)O[C@@H](O[C@@H]2C=C3C(OC(C)=O)CC4(O)C(CC[C@]5(C)[C@@H](C6=CC(=O)OC6)CC[C@]45O)[C@@]3(C)CC2)[C@@H]1O (some centres undefined),x,x,-3.7
CCC(C)[C@H]1C(=O)O[C@H](C(C)C)C(=O)N(C)[C@@H](C(C)CC)C(=O)O[C@H](C(C)C)C(=O)N(C)[C@@H](C(C)CC)C(=O)O[C@H](C(C)C)C(=O)N1C (some centres undefined),x,x,-3.1
C/C=C(\C)[C@H](O)[C@H](C)/C=C(C)/C=C/C/C(C)=C/Cc1[nH]c(OC)c(OC)c(=O)c1C,x,x,-12.0
COC1=CC(=O)O[C@@H](CCc2ccc3c(c2)OCO3)C1,i,15.3,-1.0
COC1=CC(=O)O[C@@H](/C=C/c2ccccc2)C1,i,77.6*,-3.6
COC(=O)c1cc2c(cn1)[nH]c1ccccc12,i,12.0,-7.6
Cc1c(C(=O)c2cccc3ccccc23)c2cccc3c2n1[C@@H](CN1CCOCC1)CO3,+,-8.8,x
CCOC(=O)c1cc2c(cn1)[nH]c1ccccc12,i,65.3*,-1.2
C[C@@H]1CCC/C=C/[C@H]2C[C@@H](O)C[C@@H]2[C@@H](O)/C=C\C(=O)O1,x,x,2.5
